Consider 20 molecules from PubChem BioAssay (NCATS).

Records with an inconclusive call do not appear. A call without a number means that no potency is given here. Active and inactive are the calls of the source. Calls come from the whole dose curve; as a rule, active = well fitted inhibition curve with a large enough effect; inconclusive = small, poorly fitted or top-dose-only effect; inactive = flat fitted curve, though single readings scatter.

The test relates to Zika virus NS2B-NS3 protease. The test is described as follows: Primary screen GU AMC qHTS for Zika virus inhibitors (AID 1347154). Note: nearly all actives have a fitted effect of over 70% in size. The settings on record: Zika NS2B-NS3 unlinked protease, AMC fluorogenic substrate; series mostly up to 54.1 µM. The procedure, abridged: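 Unlinked Zika NS2B hydrophilic domain/NS3 protease domain noncovalent complex (25 nM final) in 10 mM Tris-HCl pH 8.0, 0.01% Tween 20, with AMC peptide substrate. Fluorescence (ex 340, em 450 nm) change over 15 min, room temperature; percent inhibition fitted to 4-parameter Hill equation.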
(In qHTS, concentration-response curves come from the screen itself.)
As to `Cc1onc(-c2ccccc2)c1-c1ccc(S(N)(=O)=O)cc1`, the Potency entry is “inactive”.
The entry for `COc1ccc(-c2cc(=O)c3c(O)cc(O[C@@H]4O[C@H](CO[C@@H]5O[C@@H](C)[C@H](O)[C@@H](O)[C@H]5O)[C@@H](O)[C@H](O)[C@H]4O)cc3o2)cc1O` is “inactive”; for `O=C(O)Cc1ccc(CCNS(=O)(=O)c2ccc(Cl)cc2)cc1` it is “inactive”; for `CC(=O)Oc1cccc(C)c1` it is “inactive”.
Consider `COc1ccc2cc(CCC(C)=O)ccc2c1`, for which the Potency result was “inactive”.
The entry for `COC(=O)c1ccccc1C(=O)c1ccc(OCCN2CCCCC2)cc1` is “inactive”.
The entry for `CCCCCCCC(=O)OCC(O)CO` (stereo not given) is “inactive”; for `NS(=O)(=O)c1cc2c(cc1C(F)(F)F)NCNS2(=O)=O` it is “inactive”; for `O=C1CC[C@@H](C(=O)O)N1` it is “inactive”.
The entry for `CCOC(=O)c1cccnc1` is “inactive”.
As to `CC(=O)Oc1cccc(O)c1`, the Potency entry is “inactive”.
The entry for `CC(C)CCOC(=O)c1ccc(N(C)C)cc1` is “inactive”; for `CC1(C)S[C@@H]2[C@H](NC(=O)C(C(=O)O)c3ccccc3)C(=O)N2[C@H]1C(=O)O` (stereo not given in full) it is “inactive”; for `OC(CCN1CCCC1)(c1ccccc1)C1CCCCC1` (stereo not given) it is “inactive”.
Under `CCCCCCCCCCCCCCCCN` stands “inactive”; under `O=C(O)c1cc(=O)c2ccccc2o1`, “inactive”; under `CC(=O)N(CC(O)CO)c1c(I)c(C(=O)NCC(O)CO)c(I)c(C(=O)NCC(O)CO)c1I` (stereo not given), “inactive”.
The entry for `C[C@@H](N)C(=O)O` is “inactive”; for `CCN(CC)C(=O)c1cccc(C)c1` it is “inactive”.
As for `COC(=O)N/N=C/c1c[n+]([O-])c2ccccc2[n+]1[O-]`, the Potency result was “inactive”.
